Assay: small-molecule microarray binders of probe aShh, primary screen, biochemical, biotinylated probe, 635/667 nm fluorescence (AID 1114);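 further: probe is biotin-labelled aShh protein from a stem cell growth factor screen; measures binding of labelled protein to compounds printed on the slide; score merges feature fluorescence at 667 nm with signal-to-noise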
Conditions: higher = more signal

With `COc1c(C)cc(-c2cc3c(c(-c4ccc(Oc5ccccc5)cc4)n2)[Si](C(C)C)(C(C)C)OC3)cc1C` as the molecule, how does the composite z-score read?
Its composite z-score is -0.138.

For `CCOC(=O)C[C@H]1[C@H](OC(=O)c2ccc(-c3ccccc3)cc2)[C@@H](NC(=O)c2ccc3ccccc3c2)c2cc(OCCCO)ccc2N1C(=O)Cc1ccc(OC)cc1`, which composite z-score is on record?
Its composite z-score is 0.151.

Which composite z-score does the source give for `CC(C)C(=C=CC[C@@H](O)c1ccccc1OCCO)C[C@@H](O)c1ccccn1` here?
Its composite z-score is -0.0553.

For `CN(C)C(=O)[C@@]1(CCC(=O)OC(C)(C)C)N=C(c2ccc(OCCCO)cc2)O[C@H]1c1ccccc1`, which composite z-score is on record?
The composite z-score was 0.357.

For `C=CCN1C(=O)[C@]2(O[C@H](CCO)[C@@H]([Si](C)(C)c3ccc(OC)cc3)[C@@H]2C)c2cc(NC(=O)[C@H](C)O)ccc21`, which composite z-score is on record?
Its composite z-score is 0.13.

With `Cc1ccc(S[C@]2(C(=O)NCCN3CCOCC3)CC(=O)N(Cc3cc(C(F)(F)F)cc(C(F)(F)F)c3)[C@@H]2c2ccc(CO)cc2I)cc1` as the molecule, how does the composite z-score read?
Its composite z-score is -0.331.

With `CCOC(=O)C[C@H]1[C@H](OC(=O)c2ccc(C(=O)c3ccccc3)cc2)[C@@H](NC(=O)C2CCCCC2)c2cc(OCCCO)ccc2N1C(=O)c1ccccc1` as the molecule, how does the composite z-score read?
The composite z-score was 0.0483.

With `CC(C)(C)N1CC=CC23O[C@@H]4/C=C\CCCOC(=O)C4[C@H]2C(=O)N(CCO)[C@@H]3C1=O` (stereo not given in full) as the molecule, how does the composite z-score read?
The composite z-score was 0.0121.

Which composite z-score does the source give for `CC1CC/C=C\[C@H]2OC34C=CCN(Cc5ccccc5)C(=O)[C@H]3N(CCCCCO)C(=O)[C@@H]4C2C(=O)O1` (stereo not given in full) here?
Its composite z-score is -0.345.

Assay: small-molecule microarray binders of probe aNog, primary screen, biochemical, biotinylated probe, 635/667 nm fluorescence (AID 1115);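 further: probe is biotinylated aNog protein used at 0.15 µg/mL for 1 h at 4 C; z-score combines 667 nm fluorescence of each spot with its signal to noise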
Conditions: higher = more signal

Which composite z-score does the source give for `COC(=O)c1c(CC[C@@H](CO)NC(=O)N[C@@H](Cc2ccccc2)Cn2cc(C3(O)CCCCC3)nn2)oc(C(C)=O)c1C(=O)OC` here?
The composite z-score was -0.449.

For `Cc1ccc(S[C@]2(C(=O)NCc3ccccc3)CC(=O)N(Cc3ccccc3Cl)[C@@H]2c2ccc(CO)cc2I)cc1`, which composite z-score is on record?
The composite z-score was -0.581.

With `COCCOC(=O)N1C(=O)[C@@]2(c3cc(C#Cc4ccc(OC)cc4)ccc31)[C@H](C(=O)N1CCN(c3ncccn3)CC1)[C@H]1C(=O)O[C@H](c3ccccc3)[C@H](c3ccccc3)N1[C@@H]2c1ccc(O)cc1` as the molecule, how does the composite z-score read?
The composite z-score was -0.366.

Which composite z-score does the source give for `CC(C)(C)OC(=O)CC[C@@]1(C(=O)NCCN2CCOCC2)N=C(c2ccc(OCCCO)cc2)O[C@@H]1c1ccccc1` here?
The composite z-score was -0.193.

For `COCCOC(=O)N1C(=O)[C@@]2(c3cc(C#CC4(O)CCCCCC4)ccc31)[C@H](C(=O)N1CCCCCCC1)[C@H]1C(=O)O[C@H](c3ccccc3)[C@H](c3ccccc3)N1[C@@H]2c1ccccc1OCCO`, which composite z-score is on record?
The composite z-score was 2.36.

With `CC(C)c1ccc(NN2C(C(O)c3c(F)cccc3Cl)C=CC3C(=O)N(c4ccccc4)C(=O)C32)cc1` (stereo not given) as the molecule, how does the composite z-score read?
Its composite z-score is 1.94.

For `O=C1OCC=C[C@H]2OC34C=CCN(c5ccc6ccccc6c5)C(=O)[C@H]3N(CCCO)C(=O)[C@@H]4[C@@H]12` (stereo not given in full), which composite z-score is on record?
Its composite z-score is 0.135.

For `CCCCC(CC)C(O)C1C=CC2C(=O)N(c3ccccc3)C(=O)C2N1Nc1ccccc1` (stereo not given), which composite z-score is on record?
The composite z-score was -0.259.

With `O=C1C=CC(=O)[C@@H]2CC(COc3ccccc3)=C3[C@@H](CCc4ccccc4)OB(O)C[C@@H]3[C@H]12` as the molecule, how does the composite z-score read?
The composite z-score was -0.175.

For `NC(=O)NCC#Cc1ccc2c(c1)[C@]1(C(=O)N2)[C@H](C(=O)NC[C@H](O)c2ccccc2)[C@H]2C(=O)O[C@H](c3ccccc3)[C@H](c3ccccc3)N2[C@@H]1c1ccc(O)cc1`, which composite z-score is on record?
The composite z-score was 0.921.

With `COC(=O)[C@@]1(Cc2ccccc2)[C@H]2c3cc(C(=O)N(C)C)n(Cc4c(-c5ccccc5)noc4C)c3C[C@H]2CN1C(=O)c1ccccc1` as the molecule, how does the composite z-score read?
The composite z-score was 1.85.

For `[N-]=[N+]=Nc1ccccc1[C@H]1OC(c2ccc(OCCCO)cc2)=N[C@@]1(CCS(=O)(=O)c1ccccc1)C(=O)O`, which composite z-score is on record?
Its composite z-score is 1.01.

For `COCCCNC(=O)[C@@]1(C)c2ccccc2C(=O)N(Cc2cc(C(F)(F)F)cc(C(F)(F)F)c2)[C@H]1c1ccc(CO)cc1`, which composite z-score is on record?
The composite z-score was 0.583.

With `CC(C)(C)N1CC=CC23O[C@@H]4C=CCOC(=O)[C@@H]4[C@H]2C(=O)N(CCCCCO)[C@@H]3C1=O` (stereo not given in full) as the molecule, how does the composite z-score read?
Its composite z-score is 1.03.

Which composite z-score does the source give for `CC(C)N1C(=O)c2ccccc2[C@@H](C(=O)NCCCN(C)C)[C@@H]1c1ccc(CO)cc1` here?
Its composite z-score is 0.707.

For `COc1ccc(C(=O)Nc2cccc(CN3C(=O)[C@]4(O[C@H](CC(=O)N5CCC[C@H]5CO)[C@@H]([Si](C)(C)c5ccc(OC)cc5)[C@@H]4C)c4ccccc43)c2)cc1`, which composite z-score is on record?
The composite z-score was 0.0733.

For `O=C(CS)NCCCCCCNC(=O)[C@@H]1C[C@@H]2C(=O)N3CCC[C@H]3C(=O)N2[C@@H]1c1ccc(O)cc1`, which composite z-score is on record?
The composite z-score was -0.264.

Which composite z-score does the source give for `C=C[C@@H](COC(C)=O)N(Cc1ccccc1[N+](=O)[O-])S(=O)(=O)c1ccc(Br)cc1` here?
Its composite z-score is -0.56.

Which composite z-score does the source give for `COc1cc2c(cc1O)C(C)N(Cc1cccc(OC(F)(F)F)c1)CC2` (stereo not given) here?
The composite z-score was 0.582.

With `CC(C)N1C(=O)C[C@@](C(=O)NCc2ccccc2)(c2ccc([N+](=O)[O-])cc2)[C@H]1c1ccc(CO)cc1` as the molecule, how does the composite z-score read?
The composite z-score was -0.498.

With `CCCN1C(=O)[C@]2(COC(c3ccc(OCCCO)cc3)=N2)Cc2ccccc21` as the molecule, how does the composite z-score read?
Its composite z-score is 0.705.

For `COC(=O)C(CC#Cc1ccc2c(c1)[C@]1(C(=O)N2)[C@H](c2ccc(OCCO)cc2)N2[C@H](c3ccccc3)[C@H](c3ccccc3)OC(=O)[C@H]2[C@@H]1C(=O)NC[C@H](O)c1ccccc1)C(=O)OC`, which composite z-score is on record?
Its composite z-score is 0.333.

Which composite z-score does the source give for `O=C1C2C=CC(C(O)c3ccc(B(O)O)cc3)N(Nc3ccccc3)C2C(=O)N1c1ccccc1` (stereo not given) here?
Its composite z-score is 0.162.

With `O=C1O[C@H](c2ccccc2)[C@H](c2ccccc2)N2[C@H]1[C@@H](C(=O)NC[C@H](O)c1ccccc1)[C@]1(C(=O)Nc3ccc(C#CCCO)cc31)[C@H]2c1ccc(O)cc1` as the molecule, how does the composite z-score read?
Its composite z-score is -0.0725.

For `O=C1O[C@@H](c2ccccc2)[C@@H](c2ccccc2)N2[C@@H](c3ccc(O)cc3)[C@]3(C(=O)Nc4ccc(C#CC5=CCCCC5)cc43)[C@@H](C(=O)O)[C@H]12`, which composite z-score is on record?
The composite z-score was 0.413.

With `CCOC(=O)C1=CCC(c2ccc(C#N)cc2)N(S(=O)(=O)c2ccc(C)cc2)C1` (stereo not given) as the molecule, how does the composite z-score read?
Its composite z-score is -0.557.

For `CCN(CC)c1ccc(N2CC=CC34O[C@@H]5C=CCCOC(=O)C5[C@H]3C(=O)N(CCCCCO)[C@@H]4C2=O)cc1` (stereo not given in full), which composite z-score is on record?
The composite z-score was -0.025.

Which composite z-score does the source give for `COc1c(C)cc(-c2cc3c(c(-c4ccc(Oc5ccccc5)cc4)n2)[Si](C(C)C)(C(C)C)OC3)cc1C` here?
Its composite z-score is -0.111.

With `CCOC(=O)C[C@H]1[C@H](OC(=O)c2ccc(-c3ccccc3)cc2)[C@@H](NC(=O)c2ccc3ccccc3c2)c2cc(OCCCO)ccc2N1C(=O)Cc1ccc(OC)cc1` as the molecule, how does the composite z-score read?
The composite z-score was -0.0209.

For `CC(C)C(=C=CC[C@@H](O)c1ccccc1OCCO)C[C@@H](O)c1ccccn1`, which composite z-score is on record?
The composite z-score was -0.158.

Which composite z-score does the source give for `CN(C)C(=O)[C@@]1(CCC(=O)OC(C)(C)C)N=C(c2ccc(OCCCO)cc2)O[C@H]1c1ccccc1` here?
The composite z-score was 0.546.

For `C=CCN1C(=O)[C@]2(O[C@H](CCO)[C@@H]([Si](C)(C)c3ccc(OC)cc3)[C@@H]2C)c2cc(NC(=O)[C@H](C)O)ccc21`, which composite z-score is on record?
The composite z-score was -0.204.

Which composite z-score does the source give for `Cc1ccc(S[C@]2(C(=O)NCCN3CCOCC3)CC(=O)N(Cc3cc(C(F)(F)F)cc(C(F)(F)F)c3)[C@@H]2c2ccc(CO)cc2I)cc1` here?
The composite z-score was -0.389.

For `CCOC(=O)C[C@H]1[C@H](OC(=O)c2ccc(C(=O)c3ccccc3)cc2)[C@@H](NC(=O)C2CCCCC2)c2cc(OCCCO)ccc2N1C(=O)c1ccccc1`, which composite z-score is on record?
The composite z-score was -0.158.

For `CC(C)(C)N1CC=CC23O[C@@H]4/C=C\CCCOC(=O)C4[C@H]2C(=O)N(CCO)[C@@H]3C1=O` (stereo not given in full), which composite z-score is on record?
Its composite z-score is -0.261.

For `CC1CC/C=C\[C@H]2OC34C=CCN(Cc5ccccc5)C(=O)[C@H]3N(CCCCCO)C(=O)[C@@H]4C2C(=O)O1` (stereo not given in full), which composite z-score is on record?
The composite z-score was -0.0704.
